Screening data as filed in PubChem.
PINK1 modulator = PINK1 expression modulation | 410,000 tested, 0.2% active | Potency, µM (titrated, usually from 76.6 µM), most hits filed as activators | PINK1 immunofluorescence, high-content cytometry, 24 h; active means well fitted activation curve with a large enough effect; inconclusive means small, poorly fitted or top-dose-only effect; cell line not stated here; further: nearly all actives have a fitted effect of over 65% in size
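Fluorescence from anti-PINK1 antibody, together with nuclear and cell stains, was scanned on a laser-scanning cytometer. Before staining, stable-line cells were incubated 24 hours with compounds at 5 concentrations; primary antibody 12 h at 10 degrees C.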
KB-V1 cytotox = KB-V1 MDR subline cytotoxicity; KB-V1 MDR cells viability, CellTiter-Glo, 72 h; Potency, µM (series often up to 46.1 µM), hits mostly cytotoxic; 400,000 tested, 3.4% active; AID 1347076; further: nearly all actives have a fitted effect of over 60% in size
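Cytotoxicity toward P-gp-expressing KB-V1 cells was determined as loss of CellTiter-Glo luminescence after 72 h at 37 degrees C. Compounds were tested in quantitative HTS format across a concentration range, with curves fitted to normalized data.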
SW480 rereplic = inducers of DNA re-replication in SW480 colon cancer cells; SW480 DNA re-replication, Hoechst DNA content imaging, 48 h; Potency, µM (series often up to 46.1 µM), hits mostly activators; 340,000 tested, 1.8% active; AID 624297; further: nearly all actives have a fitted effect of over 55% in size
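Quantitative HTS format with DMSO vehicle controls; 48 hr drug incubation at 37 C, then 40 min Hoechst staining and scanning imager measurement at 405 nm excitation.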
KB-3-1 cytotox = kills parental KB-3-1 adenocarcinoma cells | KB-3-1 viability, CellTiter-Glo ATP luminescence, 72 h | Potency, µM (highest dose often 46.1 µM), actives largely listed as cytotoxic | 400,000 tested, 1.4% active; further: nearly all actives have a fitted effect of over 60% in size
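Luminescent ATP read-out (CellTiter-Glo) measures survival of drug-naive KB-3-1 cells after 72 h compound exposure at 37 °C. Titration series was screened from lowest to highest concentration, with DMSO vehicle plates as background controls.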
MCF10A rereplic = DNA re-replication induction in MCF 10a cells; MCF 10A DNA re-replication, Hoechst nuclear intensity, 48 h; Potency, µM (top dose mostly 46.1 µM), actives largely listed as activators; AID 624296; 350,000 tested, 2.9% active; further: nearly all actives have a fitted effect of over 50% in size
Numbers stand for hits; - = inactive; ? = inconclusive; . = not tested or not shown; [ ] = remark or other dose. Only some compounds are listed: those with a hit (about 6.7% of all), similar ones and a draw of the others. Unless noted, the call rests on the fitted dose curve; in most records, active means well fitted curve in the direction sought with a large enough effect; inconclusive means small, poorly fitted or top-dose-only effect, or another doubt; inactive means no such curve, though single readings can be large; an effect the other way counts as inactive or inconclusive.

SMILES	PINK1 modulator	KB-V1 cytotox	SW480 rereplic	KB-3-1 cytotox	MCF10A rereplic
CCc1nc2c(OCc3cccc(Cl)c3)cccn2c1N(C)C(=O)c1ccco1	-	-	.	-	.
CC(=O)Nc1ccc(C(=O)COC(=O)CCc2ccccc2)c(F)c1	-	.	-	.	?
Cc1ccc(NS(=O)(=O)c2cc(Br)cc3c2N(C(=O)C2CC2)CC3)cc1C	-	.	.	.	.
Cc1cccc(NC(=O)Cn2nnc(C(=O)NCc3cccs3)c2N)c1	-	-	.	-	.
C/C(=N\NC(=O)c1ccccc1)c1ccc(N2CCOCC2)cc1	-	-	-	-	-
CCc1ccc(NC(=O)c2cc3ccccn3n2)cc1	-	?	.	15µM	.
NC1=NC(=O)/C(=C/c2c(OS(=O)(=O)c3ccc(Cl)cc3)ccc3ccccc23)S1	12.6µM	-	?	-	-
Cc1ccc(CS(=O)(=O)c2ncc(Cl)c(C(=O)Nc3nnc(C(C)C)s3)n2)cc1	-	?	-	?	?
CC(C)NC(=O)C1(C)CCN1Cc1ccc(C(F)(F)F)cc1 (centres undefined)	-	-	.	-	.
COc1ccc2c(c1)-c1nc(-n3ncc(C(=O)N(C)CCO)c3C3CC3)ncc1CC2	-	.	.	.	.
CC(C)=C1C2CCC1C1C(=O)N(CCc3ccccc3)C(=O)C21 (centres undefined)	-	10.3µM	-	-	-
COC(=O)c1sccc1NC(=O)CN(C)NS(=O)(=O)c1ccc(F)cc1	-	?	13µM	-	?
Clc1ccccc1C(c1ccccc1)(c1ccccc1)n1ccnc1	-	15µM	-	-	14µM
COc1ccc(C(=O)C2CCN(C(=O)c3ccc(OC)cc3)CC2)cc1	-	6.5µM	-	?	-
C=CCn1c(C)cc(C(=O)CSc2nc3ccccc3o2)c1C	-	14.6µM	?	?	23.1µM
CCCNC(=O)c1cc(-c2ccc(Br)cc2)on1	-	-	-	-	-
Cc1ccccc1C(=O)Nc1sc2c(c1C(=O)N1CCCCC1)CCC(C)C2 (centres undefined)	-	-	.	-	.
COC(=O)c1sccc1NC(=O)CSc1ccccc1NS(=O)(=O)c1ccc(Br)cc1	-	4.11µM	-	20.6µM	-
COc1ccc(OC)c(-c2noc(CSc3nnc(Cc4ccccc4)n3-c3cccc(C)c3)n2)c1	-	-	.	-	.
CC1CCc2c(sc(NC(=O)C3c4ccccc4Oc4ccccc43)c2C#N)C1 (centres undefined)	-	-	.	-	.
COc1ccc(C(=O)/C=C/c2ccc(OCc3ccccc3)cc2)cc1CSCC(=O)O	-	-	?	-	23.1µM
O=C(Nc1cccc(-c2cnc3ccccc3n2)c1)c1cccc(NC(=O)c2ccco2)c1	-	?	-	?	15µM
Cc1cc(/C=N/n2cnnc2)c(C)n1-c1ccc(OCc2ccc(Cl)cc2)cc1	?	3.66µM	-	8.2µM	?
COC(CNc1ncnc2sc(-c3ccccc3)cc12)OC	-	-	-	-	-
CCCCNc1c(-c2ccc(OC)c(SC3CCCCC3)c2)nc2cc(C)ccn12	?	?	-	?	?
SMILES	PINK1 modulator	KB-V1 cytotox	SW480 rereplic	KB-3-1 cytotox	MCF10A rereplic
CC(C)C[C@H]1CNC(=O)C(=O)N1CC1CCN(CC2CCC(C(C)(C)C)CC2)CC1 (some centres undefined)	-	-	-	-	-
Cc1[nH]n(-c2ccccc2)c(=O)c1/C=N/NC(=O)c1ccccc1F	-	-	2.31µM	?	?
CC1CCCN(CCCOc2ccc(Cl)cc2Br)C1 (centres undefined)	-	16.4µM	-	?	?
CCSc1oc(-c2ccco2)nc1S(=O)(=O)c1ccc(F)cc1	-	16µM	-	-	-
Cc1cc(C)c(C#N)c(SCc2cn3c(C)cccc3n2)n1	-	18µM	.	-	-
COc1cccc(-n2ccnc2SCC(=O)Nc2cccc3ccccc23)c1	-	.	.	.	.
CNc1cc(-c2cccc(C(=O)N3CCOCC3)c2)ncn1	-	-	.	-	.
O=c1c2ccccc2n(Cc2cccc(F)c2)c(=O)n1Cc1ccccc1Cl	-	-	.	-	.
CCOC(=O)N1CCN(C(=S)NC(=O)/C=C/c2ccc(C)cc2)CC1	-	?	-	-	-
CCCN1CCN(C(=S)Nc2ccccc2C(F)(F)F)CC1	-	3.3µM	-	21µM	-
Cc1ccc(-n2c(C)nc3c(cnn3-c3ccc(C)c(C)c3)c2=O)cc1C	-	-	-	-	-
NS(=O)(=O)c1ccc(N/N=C/c2cn(-c3ccccc3)nc2-c2ccccc2)c([N+](=O)[O-])c1	-	?	-	?	-
COc1cc(C2C(C#N)=C(N)Oc3cc4c(cc32)OCO4)cc(OC)c1OC (centres undefined)	-	0.23µM	?	0.0052µM	?
CCOc1ccccc1NC(=O)Nc1ccc(Cl)cc1	-	23.1µM	?	23.1µM	-
O=C(O)c1ccc(N/N=C/c2ccc3c(c2)OCO3)cc1	-	?	-	20.6µM	-
Nc1c(N(CCC2=CCCCC2)C(=O)COc2ccc(F)cc2Cl)c(=O)[nH]c(=O)n1Cc1ccccc1	-	?	-	8.2µM	11.6µM
Cc1cc(N2CCN(c3ccccc3)CC2)nc(-n2nc(C)cc2C)n1	-	2.59µM	?	-	?
O=C(N/N=C/c1ccc2c(c1)OCO2)c1cc(-c2ccccc2)nc2ccccc12	-	-	-	?	?
Cc1cc(O)cc(C)c1NS(=O)(=O)c1ccc2ccccc2c1	-	-	-	-	-
Cc1ccc(C)c(NC(=O)C2CCCN(c3nc4ccccc4s3)C2)c1 (centres undefined)	-	-	.	-	.
O=C1c2ccccc2C(=O)N1CC(O)COc1cccc2ccccc12 (centres undefined)	-	-	.	-	.
CCN(CC)P(=O)(Nc1ccc(C)cc1Br)c1ccc(N(C)C)cc1NC(=O)c1ccco1 (centres undefined)	?	18.4µM	?	?	?
COc1ccccc1N=C1NC(=O)/C(=C/c2ccc(N(C)C)cc2)S1	-	7.31µM	4.11µM	10.3µM	9.2µM
CC(=O)N(CCCCl)C(C#N)c1ccccc1 (centres undefined)	-	-	-	-	-
Cc1cc(NCCCN2CCOCC2)n2c(nc3ccccc32)c1C#N	-	-	?	-	?
SMILES	PINK1 modulator	KB-V1 cytotox	SW480 rereplic	KB-3-1 cytotox	MCF10A rereplic
COc1ccccc1-c1cc(C(=O)Nc2cccnc2Cl)no1	-	-	-	-	-
O=C(c1ccco1)N1N=C(c2ccco2)CC1c1ccc(Cl)cc1Cl (centres undefined)	-	-	?	?	23.1µM
O=C(NC(NC(=S)Nc1cccc(Cl)c1)C(Cl)(Cl)Cl)OCc1ccccc1 (centres undefined)	7.94µM	?	?	-	-
Fc1ccccc1NC(=S)N1CCN(c2ccccn2)CC1	-	20.6µM	-	-	?
O=C(O)CN1CCNCCN(CC(=O)O)CCNCC1	-	?	2.9µM	?	-
Cc1ccc(-c2csc(N3CCN(CCCn4c(-c5ccncc5)nc5ccccc54)CC3)n2)cc1	-	18µM	?	?	23µM
